Key:
Assay in all cases: DAPPL (digital affinity profiling via proximity ligation, sequencing); 10 mM Tris-HCl pH 7.5, 50 mM NaCl, 1 mM DTT, 4% glycerol, room temperature, 30 min; GST-TFs on glutathione beads, 16-mer random dsDNA library, 0.1% formaldehyde crosslink after washing; high values mean tight binding
Conditions in all cases: protein: recombinant; tags: N-terminal GST; dsDNA, one strand shown
ETV1 = ETV1 (Homo sapiens, UniProt P50549 1-477)
Method in brief: (§1)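 The binding signal reported is, for every hexamer, its read frequency for a factor over its read frequency for the tag-only sample. Reads came from pools of yeast-expressed, GST-fused human transcription factors on glutathione beads, barcoded with DNA and mixed with that sample, which were incubated with 200 nmole of a random double-stranded 16-mer DNA library in Tris/NaCl/DTT/glycerol buffer at room temperature for 30 min. After washing, the pools were crosslinked with 0.1% formaldehyde, proximity-ligated with BsaI/T4 ligase for 1 h at 37 °C, PCR-amplified and sequenced on an Illumina NextSeq500.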

ERF = molecular target: T1, ERF (Homo sapiens, UniProt P50548 1-548)
T1 sequence: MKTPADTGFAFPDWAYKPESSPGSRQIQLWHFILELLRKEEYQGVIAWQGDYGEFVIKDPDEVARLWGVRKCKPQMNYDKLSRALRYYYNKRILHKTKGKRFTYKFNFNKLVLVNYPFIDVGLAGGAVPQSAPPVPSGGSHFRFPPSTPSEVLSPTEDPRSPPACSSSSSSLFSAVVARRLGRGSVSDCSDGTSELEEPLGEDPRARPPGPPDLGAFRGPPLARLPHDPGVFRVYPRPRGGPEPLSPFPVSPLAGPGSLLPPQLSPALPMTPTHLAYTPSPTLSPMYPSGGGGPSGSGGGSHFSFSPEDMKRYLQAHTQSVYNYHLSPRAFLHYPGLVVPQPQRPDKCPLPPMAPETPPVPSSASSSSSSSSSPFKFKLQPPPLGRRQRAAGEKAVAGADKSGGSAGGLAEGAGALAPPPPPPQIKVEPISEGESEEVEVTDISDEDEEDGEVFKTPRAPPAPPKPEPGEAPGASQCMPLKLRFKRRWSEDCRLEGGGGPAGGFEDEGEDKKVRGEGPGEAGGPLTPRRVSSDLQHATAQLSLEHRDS
Method in brief: as §1

ETV3L = molecular target: T2, ETV3L (Homo sapiens, UniProt Q6ZN32 1-361)
T2 sequence: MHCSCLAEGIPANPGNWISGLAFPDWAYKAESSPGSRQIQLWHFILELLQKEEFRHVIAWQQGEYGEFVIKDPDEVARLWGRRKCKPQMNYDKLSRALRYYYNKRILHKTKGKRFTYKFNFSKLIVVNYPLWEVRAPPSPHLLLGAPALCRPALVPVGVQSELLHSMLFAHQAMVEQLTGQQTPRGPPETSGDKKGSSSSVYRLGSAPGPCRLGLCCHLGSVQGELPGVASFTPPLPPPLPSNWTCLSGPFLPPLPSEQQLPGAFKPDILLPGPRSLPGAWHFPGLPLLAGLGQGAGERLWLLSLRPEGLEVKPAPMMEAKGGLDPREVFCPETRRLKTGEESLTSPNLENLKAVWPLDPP
Method in brief: as §1

ETS2 = molecular target: T3, ETS2 (Homo sapiens, UniProt P15036 1-469)
T3 sequence: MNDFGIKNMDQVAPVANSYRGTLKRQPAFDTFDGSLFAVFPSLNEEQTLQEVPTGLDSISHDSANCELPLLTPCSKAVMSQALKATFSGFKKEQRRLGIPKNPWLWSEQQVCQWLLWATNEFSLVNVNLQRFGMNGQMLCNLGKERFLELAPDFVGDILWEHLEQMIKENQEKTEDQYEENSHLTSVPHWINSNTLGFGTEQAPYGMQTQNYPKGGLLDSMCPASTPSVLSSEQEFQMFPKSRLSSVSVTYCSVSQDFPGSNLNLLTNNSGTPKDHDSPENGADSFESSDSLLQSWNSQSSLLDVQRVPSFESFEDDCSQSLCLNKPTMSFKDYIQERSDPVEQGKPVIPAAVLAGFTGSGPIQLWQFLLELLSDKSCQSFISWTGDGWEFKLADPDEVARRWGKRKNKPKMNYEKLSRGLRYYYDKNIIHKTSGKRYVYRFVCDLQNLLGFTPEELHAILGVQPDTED
Method in brief: as §1

SPDEF = molecular target: T4, SPDEF (Homo sapiens, UniProt O95238 1-335)
T4 sequence: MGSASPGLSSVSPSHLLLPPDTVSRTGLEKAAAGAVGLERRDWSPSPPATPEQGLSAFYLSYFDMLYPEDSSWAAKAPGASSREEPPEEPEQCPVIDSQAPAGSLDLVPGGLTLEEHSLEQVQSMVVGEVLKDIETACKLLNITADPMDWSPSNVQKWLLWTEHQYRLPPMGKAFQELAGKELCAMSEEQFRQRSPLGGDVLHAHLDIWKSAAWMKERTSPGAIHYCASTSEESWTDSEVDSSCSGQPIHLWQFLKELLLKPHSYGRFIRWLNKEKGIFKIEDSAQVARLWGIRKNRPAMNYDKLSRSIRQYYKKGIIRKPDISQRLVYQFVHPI
Method in brief: as §1

ETV7 = molecular target: T5, ETV7 (Homo sapiens, UniProt Q9Y603 1-341)
T5 sequence: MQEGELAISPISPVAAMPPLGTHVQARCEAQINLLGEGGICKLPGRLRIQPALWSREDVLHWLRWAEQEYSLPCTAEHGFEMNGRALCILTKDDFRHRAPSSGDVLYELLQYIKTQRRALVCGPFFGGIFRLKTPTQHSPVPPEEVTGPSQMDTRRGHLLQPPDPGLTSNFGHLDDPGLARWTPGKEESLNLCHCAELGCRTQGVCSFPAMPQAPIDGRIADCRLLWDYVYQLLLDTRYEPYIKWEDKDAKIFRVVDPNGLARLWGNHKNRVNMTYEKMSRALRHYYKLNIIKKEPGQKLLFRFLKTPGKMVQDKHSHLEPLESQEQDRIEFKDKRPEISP
Method in brief: as §1

ELF5 = molecular target: T6, ELF5 (Homo sapiens, UniProt Q9UKW6-2 1-255)
T6 sequence: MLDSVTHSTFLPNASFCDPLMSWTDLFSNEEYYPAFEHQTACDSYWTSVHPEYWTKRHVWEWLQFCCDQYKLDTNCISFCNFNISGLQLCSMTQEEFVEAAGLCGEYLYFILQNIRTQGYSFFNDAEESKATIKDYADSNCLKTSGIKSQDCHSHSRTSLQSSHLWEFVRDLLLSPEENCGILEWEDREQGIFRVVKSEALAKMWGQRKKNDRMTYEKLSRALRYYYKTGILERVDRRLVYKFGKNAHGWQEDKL
Method in brief: as §1

ETV3 = molecular target: T7, ETV3 (Homo sapiens, UniProt P41162-2 1-143)
T7 sequence: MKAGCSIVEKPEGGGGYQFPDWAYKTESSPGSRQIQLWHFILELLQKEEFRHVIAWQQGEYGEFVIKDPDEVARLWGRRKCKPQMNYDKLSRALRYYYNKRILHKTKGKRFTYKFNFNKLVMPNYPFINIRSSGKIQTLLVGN
Method in brief: as §1

ETV6 = ETV6 (Homo sapiens, UniProt P41212 1-452)
Method in brief: as §1

Chain of ETV1 (P50549 whole entry, the tested form may be a part): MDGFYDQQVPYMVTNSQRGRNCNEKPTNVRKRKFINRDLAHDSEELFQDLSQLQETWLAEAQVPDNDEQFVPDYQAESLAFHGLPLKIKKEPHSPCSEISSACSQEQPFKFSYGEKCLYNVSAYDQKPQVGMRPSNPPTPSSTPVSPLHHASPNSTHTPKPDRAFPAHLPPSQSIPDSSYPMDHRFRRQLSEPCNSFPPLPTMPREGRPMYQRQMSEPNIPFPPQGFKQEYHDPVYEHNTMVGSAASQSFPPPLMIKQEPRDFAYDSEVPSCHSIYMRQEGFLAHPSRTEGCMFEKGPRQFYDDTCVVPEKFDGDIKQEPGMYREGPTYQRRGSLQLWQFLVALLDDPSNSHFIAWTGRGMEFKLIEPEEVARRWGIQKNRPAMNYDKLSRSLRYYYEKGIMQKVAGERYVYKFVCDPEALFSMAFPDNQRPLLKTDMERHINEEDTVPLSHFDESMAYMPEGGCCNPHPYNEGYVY
Chain of ETV6 (P41212 whole entry): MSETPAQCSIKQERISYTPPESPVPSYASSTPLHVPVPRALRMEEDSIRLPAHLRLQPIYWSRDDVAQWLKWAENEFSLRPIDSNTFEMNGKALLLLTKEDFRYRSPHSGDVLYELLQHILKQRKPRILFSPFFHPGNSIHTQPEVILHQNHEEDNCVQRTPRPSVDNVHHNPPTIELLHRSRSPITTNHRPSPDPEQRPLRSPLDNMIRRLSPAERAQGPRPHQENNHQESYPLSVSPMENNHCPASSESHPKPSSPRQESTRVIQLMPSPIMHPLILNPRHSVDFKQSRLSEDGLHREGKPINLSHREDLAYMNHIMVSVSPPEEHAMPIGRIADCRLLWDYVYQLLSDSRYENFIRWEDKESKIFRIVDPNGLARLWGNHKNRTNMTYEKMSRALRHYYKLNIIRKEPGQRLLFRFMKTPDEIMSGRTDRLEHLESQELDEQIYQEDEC

Q: Which binding signal (ETV1) does the source give for GCAACT here?
A: 1.25 fold enrichment (6-mer frequency, TF over GST control)

Q: And the binding signal (ERF)?
A: 1.07 fold enrichment (6-mer frequency, TF over GST control)

Q: What about the binding signal (ETV3L) of the same sequence?
A: 1.17 fold enrichment (6-mer frequency, TF over GST control)

Q: What about the binding signal (ETS2) of the same sequence?
A: 1.16 fold enrichment (6-mer frequency, TF over GST control)

Q: And the binding signal (SPDEF)?
A: 1.11 fold enrichment (6-mer frequency, TF over GST control)

Q: What about the binding signal (ETV7) of the same sequence?
A: 1.2 fold enrichment (6-mer frequency, TF over GST control)

Q: What about the binding signal (ELF5) of the same sequence?
A: 1.18 fold enrichment (6-mer frequency, TF over GST control)

Q: And the binding signal (ETV3)?
A: 1.16 fold enrichment (6-mer frequency, TF over GST control)

Q: What about the binding signal (ETV6) of the same sequence?
A: 1.24 fold enrichment (6-mer frequency, TF over GST control)

— PMC7862700, “An all-to-all approach to the identification of sequence-specific readers for epigenetic DNA modifications on cytosine”
